Laboratory results as given in the supplement of paper PMC12636033.
± gives the standard deviation of the averaged measurements. Over roughly 33,000 sequences, “E-score (rank enrichment, -0.5 to 0.5)” has its median near -0.0043; the highest 2% begin near 0.24. For the sample, the highest values were picked, then their nearest neighbours and some sequences at random.

test system: 2Sp-muMax20 (muMax20 with two 2,6-bis(methyl)pyridine Cys staples); test: PBM 8-mer E-score (E-score (rank enrichment, -0.5 to 0.5)); higher = stronger preferential binding
Experimental: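 Protein binding microarray (universal PBM chip covering all 10-mers in fixed probe flanks) with chemically synthesized human Max(13-93) bHLH-LZ analogs (not full-length Max) bearing noncanonical residues (hArg, Tha, Aib, Nle at 65) and aromatic Cys staples. Read-out per 8-mer (and its reverse complement): E-score (rank-based enrichment, -0.5 to 0.5) and Z-score of median probe intensity.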

| Sequence | PBM 8-mer E-score |
| --- | --- |
| GCTTTGCA | -0.0268 ± 0.02 |
| ACCAAATG | -0.043 ± 0.09 |
| ACGCGCGT | 0.397 ± 0.0075 |
| GGCGAGAC | -0.0185 ± 0.036 |
| ACGCGCGG | 0.156 ± 0.098 |
| ATACTACA | 0.258 ± 0.033 |
| CGAATTTA | 0.131 ± 0.035 |
| AAGCGGCA | -0.0432 ± 0.047 |
| GCGATGCC | -0.221 ± 0.0047 |
| AGCTACGC | 0.0669 ± 0.0082 |
| ACATAGCG | 0.00456 ± 0.11 |
| AACGCGCG | 0.263 ± 0.023 |
| CGAGGACC | -0.245 ± 0.046 |
| AGGAACAT | -0.135 ± 0.031 |
| AATATAGC | 0.168 ± 0.047 |
| ACCATGCA | 0.187 ± 0.0036 |
| CATATAGG | 0.145 ± 0.0097 |
| TACAATAA | 0.321 ± 0.051 |
| CCATTGTC | -0.0232 ± 0.0014 |
| CTCTATCA | -0.0317 ± 0.017 |
| ATTATACG | 0.125 ± 0.014 |
| AATTATAG | 0.148 ± 0.082 |

| Sequence | PBM 8-mer E-score |
| --- | --- |
| GAGACAAC | 0.00299 ± 0.013 |
| CCCATAGA | 0.11 ± 0.015 |
| ACAGTGGC | -0.0719 ± 0.054 |
| CATGCTGA | 0.235 ± 0.031 |
| ATCTTAGA | 0.0255 ± 0.036 |
| GTTGTTTA | 0.247 ± 0.0077 |
| TGTTAACA | 0.2746 ± 0.0014 |
| ATTCCACC | 0.0112 ± 0.074 |
| CACATTAC | 0.2476 ± 0.0022 |
| AACGTCAT | 0.0419 ± 0.012 |
| CACACGCA | 0.0795 ± 0.072 |
| ACTCGCTG | -0.155 ± 0.038 |
| CTGCATTA | 0.107 ± 0.025 |
| GATCTTGA | 0.263 ± 0.086 |
| GCACCTAC | -0.194 ± 0.0063 |
| GCCAGAGC | -0.206 ± 0.099 |
| ATCGTAAA | 0.159 ± 0.07 |
| CGATTGCA | 0.000985 ± 0.025 |
| CCCGTGGC | -0.328 ± 0.013 |
| ACCTCTCT | -0.0431 ± 0.11 |
| AGTTTAAA | 0.181 ± 0.021 |
| ATGCGTAG | 0.259 ± 0.071 |

| Sequence | PBM 8-mer E-score |
| --- | --- |
| AGCGTTAA | 0.0977 ± 0.058 |
| AGAGTCGC | 0.0183 ± 0.052 |
| GTTAATCA | 0.198 ± 0.048 |
| CAAGGAGA | -0.133 ± 0.073 |
| AACTTCAA | 0.0284 ± 0.018 |
| GTGCATTA | 0.156 ± 0.042 |
| GGGAGTTA | 0.245 ± 0.029 |
| CAATAATA | 0.247 ± 0.045 |
| AGCAAGAT | -0.0742 ± 0.058 |
| CAGATGTC | -0.0701 ± 0.0093 |
| CATGGCAG | 0.0778 ± 0.016 |
| CCCAGCCG | -0.207 ± 0.031 |
| AACAGTAC | 0.0773 ± 0.0098 |
| TTGTACAA | 0.331 ± 0.11 |
| AGCGCGTC | -0.117 ± 0.097 |
| GCATGTAC | 0.2075 ± 0.0014 |
| AGCACGCA | 0.00395 ± 0.075 |
| AACGTGGA | 0.0553 ± 0.0092 |
| ATTGTCTG | 0.0837 ± 0.039 |
| CGTTAACA | 0.0471 ± 0.048 |
| GTTATAAA | 0.154 ± 0.051 |
| GAATAGAC | 0.104 ± 0.096 |

| Sequence | PBM 8-mer E-score |
| --- | --- |
| AACATGTC | 0.143 ± 0.038 |
| ATGCCTAG | 0.0159 ± 0.081 |
| GCAAGCAC | -0.00775 ± 0.028 |
| AGTACAAA | 0.134 ± 0.1 |
| GATCAACA | -0.111 ± 0.05 |
| GTGGGCGA | 0.263 ± 0.088 |
| ATAATTTG | 0.183 ± 0.083 |
| GTAAATAC | 0.0558 ± 0.018 |
| ATATTAGG | 0.297 ± 0.029 |
| GGCGCTAA | -0.136 ± 0.035 |
| ATAAAAAC | 0.116 ± 0.046 |
| AGCGCAAT | -0.0106 ± 0.054 |
| ACCACGGT | -0.234 ± 0.057 |
| CGAATCAA | 0.241 ± 0.054 |
| AGTACACG | 0.0271 ± 0.052 |
| GTTTTATA | 0.168 ± 0.13 |
| GACCCATC | -0.0849 ± 0.083 |
| CCTCTTAA | 0.0544 ± 0.11 |
| CGAGGGGA | 0.021 ± 0.025 |
| ACCCAGCA | -0.107 ± 0.015 |
